RMI FANCM FP = disruptors of RMI1/RMI2 association with MM2 peptide – biochemical, fluorescence polarization, human, primary screen. 70,000 compounds, 0.58% hits. RMI core complex (RMI1/RMI2) binding to FANCM MM2 peptide, human. RMI core complex with F-MM2 peptide; hits give low values. FP signal (polarization) at 33 µM. AID 1159607, 2016; in the data active = FP signal below about 40
An asterisk follows results filed as active; ! = a repeat was not active. The entries come from a sample that favours hits as a whole.

SMILES	RMI FANCM FP
CC(C)=CCSc1nnc2c(n1)[nH]c1ccccc12	64
COC(=O)c1cc(-c2ccc(Cl)cc2)n(C(=O)OC)n1	67
CC(C)(C)c1ccc(C(=O)NCCn2ncc3c(=O)n(Cc4ccccc4F)cnc32)cc1	72
CP(=O)(Nc1cccc([N+](=O)[O-])c1)c1nc2c(s1)CCCC2 (stereo not drawn)	60
c1c2c(cc3sc(N4CCN(c5nc6cc7c(cc6s5)OCCO7)CC4)nc13)OCCO2	63
COCCNC(=O)Cn1nc(C2CC2)c2cnn(-c3ccc(C)c(C)c3)c2c1=O	66
Cc1ccc(C(=O)CSc2nnc3c(n2)[nH]c2ccccc23)cc1	2*
Cc1ccc(C)c(N2CCN(C(=O)c3cn(-c4cccc(Cl)c4)nn3)CC2)c1	59
CN(C)CCCN(C(=O)CCOc1ccccc1)c1nc2c(Cl)cccc2s1	103
O=S(=O)(NCCN1CCN(c2ccccc2)CC1)c1ccc2ccccc2c1	63
CCn1nccc1C(=O)Nc1sc2c(c1-c1nc3ccccc3s1)CCC(C)C2 (stereo not drawn)	70
Cn1c(SCc2cc(F)cc3c2OCOC3)nnc1C(F)(F)F	54
CC1(C)CC(=O)C2=C(C1)Nc1[nH]c(=S)[nH]c(=O)c1C2c1ccc2c(c1)OCO2 (stereo not drawn)	52
CCCN1CCCc2cc(CCNS(=O)(=O)c3ccc(OC)c(F)c3)ccc21	192
Cc1ccc(NC(=O)CN2CCC(C(=O)Nc3ccc(C(F)(F)F)cc3)CC2)cc1	56
CN(C)c1ccc(-c2nc3ccccc3c(=O)[nH]2)c(Cl)c1	51
O=C(Cc1ccccc1)NN1C(=O)/C(=C/c2cccc([N+](=O)[O-])c2)SC1=S	59
CCOc1ccc(C(=O)Nc2sc3c(c2-c2nc4ccccc4s2)CCN(C(C)C)C3)cc1	-31*
NC(=O)C1CCN(C(=O)CCc2nc3sc4c(c3c(=O)[nH]2)CCCCC4)CC1	42
Cc1cccc(NC(=O)Nc2ccc(CN3CCN(C)CC3)cc2)c1	63
OCc1ccccc1O[C@@H]1O[C@H](CO)[C@@H](O)[C@H](O)[C@H]1O	59
CCCCCCCCCCCCCO	55
C[C@]12CC=CCC1CCC1C2CC[C@](C)(C(=O)O)C1/C=C1/Nc2ccccc2C1=O (stereo partly drawn)	35*!
CCCOc1ccc(-c2cc(C(=O)N=Nc3c(O)[nH]c4ccccc34)[nH]n2)cc1	58
COc1ccccc1NC(=O)CSc1nc(C)c(C)c(=O)[nH]1	54
SMILES	RMI FANCM FP
COc1ccc(N=Nc2cc(C)c(O)c(CN3CCCCC3)c2)cc1	70
Cc1cccc(S(=O)(=O)c2c(N)n(/N=C\c3cccs3)c3nc4ccccc4nc23)c1	67
O=C(Nc1ccc2c(c1)N(S(=O)(=O)c1cccs1)CCC2)c1cccs1	54
CCc1c2c(nc3sc(C(=O)c4ccc(Cl)c(Cl)c4)c(N)c13)CC(C)(C)CC2=O	-31*
Cc1ccc(S(=O)(=O)N=C2C=CC(=O)C(Cl)=C2)c(C)c1	-12*
COc1ccc(NC(=O)CC2SC(=N)NC2=O)c([N+](=O)[O-])c1 (stereo not drawn)	64
COC(=O)C1=C(C)Nc2[nH]ncc2C1c1ccccc1 (stereo not drawn)	69
COc1ccc(-c2noc(Cn3nc(-c4ccc(OC)c(OC)c4)ccc3=O)n2)c(OC)c1	71
Cn1ccc(C(=O)Nc2nc(-c3cccs3)cs2)n1	62
O=C(CN1C(=O)/C(=C\c2cccs2)SC1=S)Nc1cccc(Br)c1	59
CSc1c2c(c(C#N)c3nc4ccccc4n13)CCCC2	73
Fc1ccc(C(c2ccc(F)cc2)N2CCN(C/C=C/c3ccccc3)CC2)cc1	24*!
Cc1ccc(S(=O)(=O)N(C)C)cc1	56
O=C(CCS(=O)(=O)c1ccc(F)cc1)Nc1nc(-c2cc3ccccc3o2)cs1	124
CC(C)(C)[C@]1(O)CCN2C[C@H]3c4ccccc4CCc4cccc(c43)[C@@H]2C1	43*!
Cc1cc(-c2ccccn2)c(-c2cc(Cl)cc(Cl)c2)[nH]1	32*
CCO/C(C)=C(\C#N)C(N)=S	45
Cc1nc2ccccc2nc1C	53
Cc1nn(-c2ccccc2)c(N2CCCCC2)c1/C=N\Nc1nc2ccccc2s1	8*
CC(C)S(=O)(=O)Nc1ccc2c(c1)NC(=O)C(C)(C)CO2	70
O=C(Cn1cnc(-c2ccc(F)cc2)cc1=O)Nc1ccc(F)cc1	64
O=C(Cc1csc(Nc2ccc(OC(F)(F)F)cc2)n1)NCc1ccccn1	-3*
CCOC(=O)CNC(c1ccccc1)c1cc(Br)ccc1NC(=O)c1ccccc1 (stereo not drawn)	62
CN(C)CCCN(C(=O)/C=C\c1ccc([N+](=O)[O-])cc1)c1nc2c(F)cccc2s1	193
CN1CCc2cc(C(CNC(=O)NCc3ccc(F)cc3)N3CCCC3)ccc21 (stereo not drawn)	68
COC(=O)N1CCc2c(sc(NC(=O)c3ccccc3)c2-c2nc3ccccc3s2)C1	70
CCc1ccc2nc(NCCN(C)C)sc2c1	76
CC(CCCO)C1CCC2C3CCC4CCCCC4(C)C3CCC12C (stereo not drawn)	59
O=C(CN1C(=O)/C(=C/c2ccco2)SC1=S)Nc1ccc(C(=O)O)cc1	64

Bioassay records from PubChem BioAssay.
